About 79,000 compounds went through this panel and 15% of them were active in at least one assay; those are over-represented in the sample as a whole. A number with no mark means an inactive call. The source made the active and inactive calls. No stated cut-off is given here; in the data, active means growth inhibition above about 70%; inactive means the rest.

This experiment is described as follows: NCI Yeast Anticancer Drug Screen. Data for the bub3 strain (AID 167). The note with it: S. cerevisiae bub3 mutant strain, at 50.0 µM, active compounds read high. In outline: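 Whole-cell yeast assay. The mutant strain was incubated with compounds, and growth inhibition was determined by comparison with vehicle-treated cells.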
For the compound `CCP(=S)(CC)P(=S)(CC)CC`, the growth inhibition was -11.8%.

In the case of `Cc1cccc(C)c1NC(N)=S`, the growth inhibition was 6%.

With `Nc1ccc(C(=O)O)cc1[As](O)O`, the growth inhibition is 0.6%.

Regarding `FC(F)(F)c1cccc(NC2=NCCS2)c1`, the growth inhibition is 17.9%.

As to `CC(C)C1C=Cc2ccccc21` (stereo not given), the growth inhibition was -3.55%.

`CCOP(=O)(CC(N)=O)OCC`: the growth inhibition was 13.8%.

Turning to `O=c1[nH]cnc2c1ncn2-c1ccc(N(CCCl)CCCl)cc1`, the growth inhibition is -12.2%.

With `CCN1C(=O)NC(=O)C(C)(N2CCCCC2)C1=O` (stereo not given), the growth inhibition is 10.7%.

For the compound `C1CN1[PH+](N1CC1)N1CC1.[C-]#[O+].[C-]#[O+].[C-]#[O+].[C-]#[O+].[C-]#[O+].[W]`, the growth inhibition is 13.1%.

For the compound `O=C(NCC(O)CO)c1cc(N(CCCl)CCCl)c([N+](=O)[O-])cc1[N+](=O)[O-]` (stereo not given), the growth inhibition was -10.4%.

In the case of `CCCCCCNP(=O)(OCC)OCC`, the growth inhibition is -41.8%.

Turning to `CCC1(CCC(C)C)C(=O)NC(=O)N(c2ccccc2)C1=O` (stereo not given), the growth inhibition was 8.3%.

Turning to `O=N[O-].O=N[O-].[NH2-].[NH2-].[NH2-].[NH2-].[Ni]`, the growth inhibition was -14.8%.

Turning to `Oc1cccc(/C=N\NC(=S)NC2CN3CCC2CC3)c1` (stereo not given), the growth inhibition was 7.1%.

As for `CCN1/C(=C/C=C2\CCC(/C=C/c3sc4ccc(Cl)cc4[n+]3CC)=C2N(c2ccccc2)c2ccccc2)Sc2ccc(Cl)cc21`, the growth inhibition was 57.4%.

Turning to `COC(=O)C(Cl)Cl`, the growth inhibition was -5.6%.

As for `CO[C@@]12[C@@H]3N[C@@H]3CN1C1=C(C(=O)C(NCCC#N)=C(C)C1=O)[C@@H]2COC(N)=O`, the growth inhibition is -5.3%.

`O=S(=O)(N=S(CCCl)CCCl)c1ccccc1`: the growth inhibition was 21.4%.

On to `Cc1ccc2nc(CCl)[nH]c2c1`, for which the growth inhibition is -18.1%.

With `CCOC(=O)C(Cc1c[nH]c2ccccc12)NC(=O)/C=C/N(CCCl)CCCl` (stereo not given), the growth inhibition is -14.5%.

As to `O=c1c2cc(Br)cc(Br)c2nc(CCCl)n1-c1ccc(O)c([N+](=O)[O-])c1`, the growth inhibition was -7.5%.

`O=C(O)CCCC(=O)CCCC(=O)O.[Pb]`: the growth inhibition was 2.05%.

Take `CC(C)=NNC1=NC(C)(C)P(=O)(N2CCCC2C(=O)O)S1` (stereo not given): the growth inhibition is 5.25%.

For `O=C(NN=C1CCN(Cc2ccccc2)CC1)C(O)(c1ccccc1)c1ccccc1`, the growth inhibition was -14%.

With `CC1=C(C)C(=O)O[C@@H]([C@](C)(O)[C@]2(O)CC[C@@]3(O)[C@@H]4C[C@H]5O[C@]56[C@@H](O)C=CC(=O)[C@]6(C)[C@H]4CC[C@]23C)C1`, the growth inhibition is 20.1%.

With `CN1C2CCC1CC(OC(=O)c1cccc(O)c1)C2` (stereo not given), the growth inhibition is 15.9%.

Consider `COC(=O)CP(=O)(OC)OCC(F)(F)F` (stereo not given), for which the growth inhibition was -33.6%.

In the case of `CCC1(/C=C/C(C)C)C(=O)NC(=S)NC1=O`, the growth inhibition is 0.05%.

With `CCC(CN)c1ccccc1` (stereo not given), the growth inhibition was -14.4%.

In the case of `C=CCOCC1CO1` (stereo not given), the growth inhibition was -1.7%.

With `O=N[O-].O=N[O-].[Co].[NH-]CC[N-]CCO.[NH-]CC[N-]CCO`, the growth inhibition was 5.7%.

With `c1ccc(NC2CCN(C3(c4ccccc4)CCCCC3)CC2)cc1`, the growth inhibition is -1.75%.

On to `COC(=O)C1=C(O)C(C(=O)OC)C2/C(=[N+](/[O-])O)c3c(cc([N+](=O)[O-])cc3[N+](=O)[O-])C1C2[N+](=O)[O-]` (stereo not given), for which the growth inhibition is 67.8%.

`CCOP(=O)(/C=C/c1cc(OC)ccc1OC)OCC`: the growth inhibition is -29.8%.

As for `[C-]#[O+].[C-]#[O+].[C-]#[O+].[C-]#[O+].[Cr].c1ccc(P(CCP(CCP(c2ccccc2)c2ccccc2)c2ccccc2)CCP(c2ccccc2)c2ccccc2)cc1` (stereo not given), the growth inhibition is 21.4%.

On to `[I][Hg][CH]1CCC2CCCC1O2` (stereo not given), for which the growth inhibition is 98.8% (active).

For `COc1ccccc1[As](=O)(O)c1ccccc1`, the growth inhibition was -11%.

Regarding `COc1ccc(C(C)(C)CC(C)(C)C)cc1`, the growth inhibition is 6.1%.

As to `O=C1CN2CCC1CC2`, the growth inhibition was -23.2%.

As for `CCCC(NC(=O)CCl)C(=O)O` (stereo not given), the growth inhibition was 0.65%.

Source of the values: PubChem BioAssay (NCI).
